Hit rate of the full screen: of about 65,000 compounds, about 95 (0.1%) were called active.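 The calls were made as follows: active = inhibition above the screen-wide mean inhibition plus 3 SD (cut at about 21% in these data); inactive = the rest.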 The full list was thinned out, with actives kept by preference.
The compounds below were run against cAMP-dependent protein kinase catalytic subunit alpha (Homo sapiens) (UniProt P17612) (assay: PKA catalytic subunit kinase inhibition – biochemical, ATP-depletion luminescence, Kemptide substrate, primary screen (AID 524)). Settings: PKA Kemptide phosphorylation, Kinase-Glo ATP luminescence; at 6 µM; stronger effect = higher value.

inhibition, inactive:
COc1ccc(OC)c2sc(NC(=O)C3COc4ccccc4O3)nc12 (stereo not drawn) 5.1%
O=S(=O)(c1cccc(S(=O)(=O)N2CCC(n3nnc4ccccc43)CC2)c1)N1CCCCC1 8.1%
CCCCOc1ccccc1/C=c1/sc2nc(-c3oc4ccccc4c3C)nn2c1=O 2%
Cc1nc2ccc(S(=O)(=O)NCC(=O)NCCN3CCCCC3C)cc2s1 (stereo not drawn) -5.1%
CCCC(NC(=O)c1ccccc1)c1nc2ccccc2n1Cc1ccc(C(=O)OC)o1 (stereo not drawn) 9.3%
N#C/C=C1\Sc2ccccc2C(=O)N1CC(=O)N1CCN(S(=O)(=O)c2ccccc2)CC1 6.8%
CC(C)CNS(=O)(=O)c1ccc(OCC(=O)Nc2ccc3c(c2)OCO3)c(Cl)c1 4.9%
Cc1ccc2c(c1)C(O)(CC(=O)c1cccnc1)C(=O)N2 (stereo not drawn) 6%
Cc1ccccc1-n1nnc2c(=O)oc3ccccc3c21 7.5%
O=C(Cn1c(=O)n(Cc2ccco2)c(=O)c2ccccc21)NCC1CCCO1 (stereo not drawn) 7.1%
COC(=O)c1ccc(NC(=O)c2ccco2)cc1 -3.7%
c1ccc(-c2oc3ncnc(N4CCOCC4)c3c2-c2ccccc2)cc1 7.5%
CSc1ccc(NC(=O)N2CC(C)OC(C)C2)cc1 (stereo not drawn) 10.1%
Cc1ccn2cc(C(=O)NC3CCN(Cc4ccccc4)CC3)nc2c1 4.5%
CCCOc1ccc(-c2nc(N)n[nH]2)cc1 -2.2%
C=CCNc1nc(C)nc(OC)n1 4.4%
CCOc1ccc(C(=O)Nc2cc(OC)ccc2OC)cc1 -1.4%
Cc1ccc(Cc2cncc(O)c2)cc1S(=O)(=O)O -3.1%
Cn1cccc1C(=O)NC(=O)COC(=O)Cc1coc2ccc3ccccc3c12 5.5%
O=C(CSc1nnc(-c2ccoc2)o1)N1CCOCC1 -16.1%
CCCCCCOC(=O)NCC(O)c1ccccc1 (stereo not drawn) 3.5%
Cc1cc(NC(=O)c2cccc(N3C(=O)CCC3=O)c2)no1 -4%
Cc1nnc(SCC(=O)NCc2cccs2)[nH]c1=O 12.3%
CS(=O)(=O)N(CC(=O)N1CCOCC1)c1ccc2c3c(cccc13)CC2 10.1%
COc1ccc(N=Cc2c(O)[nH]c3ccccc23)cc1OC 9.6%
CCOC(=O)c1c(NC(=O)CSc2nnc(C)c(=O)[nH]2)sc2c1CCC2 0.8%
c1ccc(CCn2nnnc2CN2CCN(C3CCCC3)CC2)cc1 -3.2%
COc1ccccc1Cn1c(=S)[nH]c2cc(C(=O)N3CCN(C)CC3)ccc2c1=O 4.3%
CC1(C)CC(=O)C(C=NCc2cccnc2)=C(O)C1 7%
COc1cc2[nH]c(=S)n(Cc3ccc(C)o3)c(=O)c2cc1OC 1.2%
N#Cc1nc(COc2ccc(Cl)cc2)oc1N1CCCC1 -3%
Cc1cc(C)cc(NC(=O)C2CCN(c3nc(C)cc(C)n3)CC2)c1 6.7%
CN(CC(=O)NC1CCCCC1)S(=O)(=O)c1ccc(Br)s1 4%
COC(=O)CCSc1nccn1Cc1ccccc1 1.3%
Nc1nc(SCCOc2ccccc2)n[nH]1 11.5%
CCOC(=O)c1sc(NC(=O)CSc2nnc(-c3ccco3)o2)c(C(=O)OCC)c1C -4.6%
O=C1c2ccccc2C(=O)N1c1ccccc1S(=O)C(F)(F)F (stereo not drawn) -0.9%
COc1cc2[nH]c(=S)n(CCN3CCCCC3C)c(=O)c2cc1OC (stereo not drawn) -5%
O=C(CSc1nnc(-c2ccccn2)n1-c1ccccc1)Nc1ccc2c(c1)OCO2 5.1%
CCn1c(SCC(=O)Nc2cccc(F)c2)nnc1-c1cc2cc(Br)ccc2o1 10.1%
Cc1cc2ccccc2n2c(SCC(=O)N3CCN(C(=O)c4ccco4)CC3)nnc12 8.5%
CCn1ncc(C2=NOC(C(=O)N3CCN(c4ccccc4)CC3)C2)c1C (stereo not drawn) 11.5%
CC1=Nn2c(nnc2-c2ccccc2)SC1 4.2%
COCCNC(=S)c1ccc(OC)cc1 5.8%
Cc1ccc(-c2nc(COC(=O)c3c(C)noc3C)cs2)cc1 0.5%
CCOC(=O)CN1C(=O)C(O)(CC(=O)c2ccccn2)c2ccccc21 (stereo not drawn) 10.4%
COC(=O)c1nc(NC(=O)c2ccc(Cl)cc2)n[nH]1 5%
CCOc1ncccc1C(=O)OCc1cn2cc(Cl)ccc2n1 8.2%
CC1(C)C2CCC1(C)C(OC(=O)CCn1ccnc1)C2 (stereo not drawn) 7.3%
COc1cccc(Nc2nnc(SCC(=O)N3CC(C)OC(C)C3)s2)c1 (stereo not drawn) 6%
COc1ccc(CN2CC(C(=O)NCCN3CCN(c4ccccc4F)CC3)CC2=O)cc1 (stereo not drawn) -0.3%
CCCCCCn1c(SCC(=O)c2ccccc2)nc2c1c(=O)[nH]c(=O)n2C 7.8%
CC(NC(=O)c1ccc(Cl)cc1)C(=O)N1CCCCC1 (stereo not drawn) 8.7%
C=CCNC(=O)C12CC3CC(C1)CC(C(=O)NCC=C)(C3)C2 -3.4%
COc1ccccc1N1CCN(C(=O)c2cn(-c3ccccc3)nc2-c2cccnc2)CC1 -9.3%
CCOc1ccc(NC(=O)CSc2nc3c(c(=O)n2-c2ccccc2OC)SCC3)cc1 -2.3%
COc1ccc(C(c2nnnn2Cc2cccs2)N2CCN(c3ccccc3)CC2)cc1OC (stereo not drawn) 7.6%
COc1ccccc1CNC(=O)C1CCN(S(C)(=O)=O)CC1 4.6%
O=P(c1cccs1)(c1cccs1)c1cccs1 3.3%
O=C(Cn1nnc(-c2ccc(CN3CCOCC3)cc2)n1)NC1CCCCC1 10.1%
O=C1c2ccccc2C(Nc2ccc3c(c2)OCCO3)N1Cc1ccco1 (stereo not drawn) -9.3%
O=C(COC(=O)c1ccc2c(c1)OCCO2)NCc1ccccc1 5.2%
Cc1noc(C)c1C(=O)OCC(=O)/C=C1\N(C)c2ccccc2C1(C)C 6.8%
CC1CCCCC1NC(=O)CSc1nnc(N)s1 (stereo not drawn) 5.7%
COc1ccc(-c2cc3ccc(OCc4nn[nH]n4)cc3oc2=O)cc1 6.3%
COc1ccc2nc(NC(=O)c3ccc(Br)s3)sc2c1 -4.9%
CCCOc1ccc(Cn2c(O)cc(=O)[nH]c2=O)cc1 7.5%
Cc1ccc2c(c1)sc1ncc(NC(=O)c3ccccc3)c(=O)n12 -1.3%
CN(Cc1ccccc1)c1nc2c(c(=O)[nH]c(=O)n2C)n1CCSc1nc2ccccc2[nH]1 2.7%
CC(=O)c1cc2c(cc1N)OCO2 1.2%
COc1ccc(C)c2sc(=NC(=O)c3ccc(C#N)cc3)n(C)c12 3.2%
CN1C(=O)c2ccccc2C(C(=O)NCCCN2CCCC2)C1c1c[nH]c2ccccc12 (stereo not drawn) 2.4%
COc1ccc(C2/C(=C(/O)c3ccc(OC(C)C)cc3)C(=O)C(=O)N2CCCN2CCOCC2)cc1 (stereo not drawn) 3.6%
O=C(NCc1ccc2c(c1)OCO2)c1cc2c(s1)CS(=O)(=O)C2 5.5%
CCOC(=O)C1CCN(C(=O)Cn2cc(C#N)c3ccccc32)CC1 4.3%
Cn1c(=NC(=O)c2cnccn2)sc2ccccc21 5%
CC(=O)Nc1cc2ccc(OC(C)=O)cc2oc1=O 5.7%
COc1ccc2c(CC(=O)Nc3nnc(C4CC4)s3)coc2c1 10.2%
COc1cccc(-n2cc(C(=O)O)c3ccccc3c2=O)c1 12.3%
O/N=C(\c1ccc2c(c1)OCCO2)C1CCCCC1 -0.4%
COC(=O)C(C)N(C#N)c1nc(C)nc(C)n1 (stereo not drawn) -1.3%
COc1ccc2[nH]c(=O)c(CN(Cc3nnnn3CCc3ccccc3)CC3CCCO3)cc2c1 (stereo not drawn) -2.5%
CCOC(=O)C(CC)Sc1ncnc2c1nnn2-c1ccc(F)cc1 (stereo not drawn) 11.3%
Cc1ccccc1C(=O)NCCN=C1NS(=O)(=O)c2ccccc21 11.6%
CCC(=O)N1CCN=C1SCc1ccc(F)cc1 3.7%
Cc1ccccc1-n1c(SCC(=O)NCc2cccs2)nnc1-c1ccncc1 11.7%
CC(C)Cc1ccc(S(=O)(=O)N2CCN(C(=O)c3ccco3)CC2)cc1 7%
Brc1cccc(-c2nnc3n2CCC3)c1 0.9%
O=S(=O)(NCc1ccc2c(c1)OCO2)c1cccc2nsnc12 5.1%
COc1cc(-n2c(C)nc3cc(C(=O)NCc4ccco4)ccc32)cc(OC)c1OC 5.2%
Cc1cc(C)c2nc(SCCC#N)nc(C)c2c1 5.1%
CCN1CCN(c2ncnc3c2oc2nc(C)c4c(c23)CC(C)(C)OC4)CC1 0.2%
CC(=O)Nc1cccc(NC(=O)c2c(-c3ccccc3)noc2C)c1 -5.3%
Cc1cc(C(=O)CC#N)c(C)n1CC(F)(F)F 6%
CC(=O)Oc1ccc(C(=O)Nc2nccs2)cc1 -2.3%
Cc1cccc(OCc2nnc(SCc3nc4cc(C(F)(F)F)ccc4c(=O)[nH]3)o2)c1 3.4%
Cc1nc(N2CCN(c3ncccn3)CC2)c2oc3ccccc3c2n1 8.8%
Cn1c(=O)c(C(=O)Nc2ncccn2)c(O)c2ccccc21 -3.8%
CC(C)(C)NC(=O)C(c1ccco1)N(Cc1ccc2c(c1)OCO2)C(=O)Cn1nnc2ccccc21 (stereo not drawn) -2.7%
C/C(=C\C(=O)c1ccc(Br)cc1)N1CCCCC1 0.7%
O=S(=O)(Nc1nccs1)c1ccc2c(c1)OCCO2 6.4%
CCCn1c(SCC(=O)Nc2c(C)cccc2C)nnc1C(C)C 4.9%
CN1CCCc2cc(C#N)c(=O)[nH]c21 11.8%

From PubChem BioAssay AID524 (The Scripps Research Institute Molecular Screening Center, 2006)
